Experimental data from the supplement of paper PMC11018630.
Structures can show the parent of a compound that is named as a salt. ± gives the standard deviation of the averaged measurements.

test system: RDEB dermal fibroblasts EB119; assay: day of extracellular matrix detachment from plate (days); higher = delayed detachment (less fibrotic matrix); conditions: compound concentration: 10 uM

SMILES	day of extracellular matrix detachment from plate
N=C(N)NN [Aminoguanidine (hydrochloride)]	26.3 ± 1.1
CCN(C)C(=O)Oc1cccc([C@H](C)N(C)C)c1 [Rivastigmine]	30.3 ± 2.9
Cc1ccc(-n2nccn2)c(C(=O)N2CCN(c3nc4cc(Cl)ccc4o3)CC[C@H]2C)c1 [Suvorexant (MK-4305)]	25
